Experimental data: publication PMC5540273 (PLoS ONE, 2017)

What was measured:
Settings in all cases: concentration: 1 μM, replicates: in singlicate; n = 1
EPHA3 = test system: EPHA3
EPHA4 = test system: EPHA4
EPHA5 = test system: EPHA5
EPHA6 = test system: EPHA6
EPHA7 = test system: EPHA7
EPHA8 = test system: EPHA8
EPHB1 = test system: EPHB1
EPHB2 = test system: EPHB2
EPHB3 = test system: EPHB3
EPHB4 = test system: EPHB4
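Note: KINOMEscan kinase panel screen.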

| Structure (SMILES) | %Inh (EPHA3) [%] | %Inh (EPHA4) [%] | %Inh (EPHA5) [%] | %Inh (EPHA6) [%] | %Inh (EPHA7) [%] | %Inh (EPHA8) [%] | %Inh (EPHB1) [%] | %Inh (EPHB2) [%] | %Inh (EPHB3) [%] | %Inh (EPHB4) [%] |
| --- | --- | --- | --- | --- | --- | --- | --- | --- | --- | --- |
| CCn1cnc2c(N)ncnc21 [GW345098] | 0 | 7 | 16 | 17 | 3 | 1 | 7 | 0 | 17 | 14 |
| COc1ccc(Nc2nccc(N3CCC(NC(=O)Nc4cccc(C(C)=O)c4)C3)n2)cc1 (centres unmarked) [GSK1379731] | 0 | 6 | 0 | 0 | 0 | 9 | 0 | 0 | 9 | 5 |
| c1ccc(-c2cc(-c3c[nH]nc3-c3ccccn3)ccn2)cc1 [GW576604] | 15 | 0 | 0 | 0 | 0 | 0 | 20 | 0 | 0 | 7 |
| c1ccc(-c2n[nH]cc2-c2ccnc3ccccc23)nc1 [GW271431] | 14 | 2 | 0 | 1 | 6 | 9 | 32 | 0 | 7 | 11 |
| Cl.Nc1ncnc2occ(-c3ccc(NC(=O)Nc4cc(C(F)(F)F)ccc4F)cc3)c12 [SB-707548] | 76 | 93.9 | 91.5 | 99.3 | 98.9 | 99.7 | 96 | 94.4 | 94.7 | 96 |
| NS(=O)(=O)c1cccc(-c2ccc3nccc(-c4cccc(S(N)(=O)=O)c4)c3c2)c1 [GW867253] | 11 | 0 | 2 | 0 | 0 | 4 | 0 | 0 | 0 | 0 |
| COc1ccc(COc2cc(-n3cnc4ccccc43)sc2C(N)=O)cc1 [GSK1024304] | 11 | 0 | 0 | 0 | 6 | 19 | 12 | 9 | 0 | 11 |
| CCc1ccnc(/C=C/c2n[nH]c3cc(Sc4ccccc4C(=O)NC)ccc23)c1 | 0 | 1 | 5 | 0 | 2 | 7 | 4 | 0 | 0 | 0 |
| O=C1NC(=O)C(N2CCc3ccccc32)=C1c1cccc(Cl)c1 [SB-408010] | 0 | 19 | 17 | 18 | 0 | 0 | 0 | 3 | 23 | 22 |
| O=C(NCCNc1ccnc(Nc2ccc(F)cc2)n1)c1cc2ccccc2s1 [GSK1379874] | 0 | 0 | 0 | 0 | 6 | 18 | 0 | 0 | 12 | 0 |
| Cc1cccc(-c2nc(Nc3ccc4ncsc4c3)c3ccccc3n2)n1 [GW867588] | 22 | 21 | 6 | 21 | 0 | 4 | 30 | 0 | 22 | 0 |
| CC(C)Oc1ccc2c(-c3ccnc(Nc4ccc(N5CCN(C)CC5)cc4)n3)cnn2n1 [GW696155] | 33 | 1 | 0 | 11 | 7 | 9 | 9 | 0 | 13 | 26 |
| NCC(NC(=O)c1cc(-c2cn[nH]c2)c(-c2ccnc3[nH]ccc23)s1)c1ccccc1.O=C(O)C(F)(F)F.O=C(O)C(F)(F)F (centres unmarked) [GSK1325775] | 31 | 0 | 0 | 0 | 0 | 7 | 13 | 0 | 1 | 0 |
| CCc1nc(-c2cccc(C)c2)c(-c2ccnc(NCc3ccccc3)c2)s1 | 0 | 0 | 0 | 17 | 4 | 11 | 15 | 6 | 0 | 3 |
| CC(C)(C)n1cnc2c(N)ncnc21 [SKF-97359] | 0 | 0 | 0 | 0 | 0 | 7 | 0 | 0 | 0 | 0 |
| CSc1ccc(-c2cc3ncnc(SCC(=O)O)c3s2)cc1 | 0 | 5 | 13 | 6 | 0 | 0 | 4 | 0 | 15 | 18 |
| O=c1cc(N2CCOCC2)nc2n(Cc3cccc4ccccc34)ccn12 [GSK2333389] | 0 | 14 | 0 | 8 | 5 | 9 | 10 | 0 | 11 | 5 |
| CN1c2ccc(CNc3ccc(F)cc3)cc2-c2c(cnn2C)S1(=O)=O | 0 | 0 | 0 | 0 | 0 | 0 | 0 | 17 | 0 | 1 |
| COC(=O)Nc1nc2cc(Oc3ccc(NC(=O)Nc4cc(F)ccc4F)cc3)ccc2[nH]1.Cl [GW701424] | 8 | 37 | 1 | 75 | 16 | 75 | 37 | 68 | 1 | 53 |
| Cc1c2ccc(N(C)c3ccnc(Nc4cccc(S(N)(=O)=O)c4)n3)cc2nn1Cc1ccccc1.Cl.Cl [GW787226] | 15 | 21 | 0 | 19 | 0 | 39 | 12 | 20 | 7 | 0 |
